From the supplement of paper PMC10849652
About 8,800 targets were measured; listed, in parts, are those with a hit and a random draw of the rest. About 0.5% of all pairs of compound and target were hits.

Legend:
Experiment in all cases: log2 fold change, soluble protein after heating vs DMSO (PISA); higher = thermal stabilisation; K562 lysate, 10 uM; active = over 0.2 and 3.5 SD of the protein, either way, in both replicates (recomputed)
ibrutinib = compound: C=CC(=O)N1CCC[C@@H](n2nc(-c3ccc(Oc4ccccc4)cc3)c3c(N)ncnc32)C1 [ibrutinib]
How it was run: (§1)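 K562 pellets were dounce-homogenised in PBS pH 7.4 containing 1 mM MgCl2, and the crude extract, at 1 mg/mL protein, was exposed to 10 μM compound for 30 min. Aliquots were heated for 3 min across 48°C-58°C, pooled, brought to 0.5% NP-40 at 4°C and spun at 21,000xg for 90 min, with the supernatant taken as soluble protein. TMTpro 16plex LC-MS/MS with equalised channel sums quantified that protein. Values are log-two fold changes in thermal stability relative to solvent controls, taken from duplicates.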

[1] = compound: CC(=O)c1cnc2ccc(-c3cc(Cl)c(O)c(Cl)c3)nc2c1N[C@H]1CC[C@H](CN(C)C)CC1
How it was run: as §1

ralimetinib = compound: CC(C)(C)Cn1c(N)nc2ccc(-c3[nH]c(C(C)(C)C)nc3-c3ccc(F)cc3)nc21 [ralimetinib]
How it was run: as §1

[2] = compound: CC(C)(O)CC(=O)NCCn1ccc2ncnc(Nc3ccc(Oc4cccc(C(F)(F)F)c4)c(Cl)c3)c21
How it was run: as §1

[3] = compound: CC(C)C1=C2N=C(C=C(N2N=C1)NCC3=CC=CC=C3)NCCCCCCN
How it was run: as §1

[4] = compound: CC1=C(C(CC(=O)N1)C2=CC=C(C=C2)C(F)(F)F)C(=O)NC3=C(C=C4C(=C3)C=NN4)F
How it was run: as §1

[5] = compound: CC1=C(C2=C(C=C1)C(=O)C3=CC=CC=C3N2CCCN)C
How it was run: as §1

[6] = compound: CC1=C(C=C(C=C1)NC(=O)C2=CC(=CC=C2)C(C)(C)C#N)NC3=CC4=C(C=C3)N=CN(C4=O)C
How it was run: as §1

[7] = compound: CC1=C(C=C(C=C1)NC(=O)C2=CC(=CC=C2)N(C)C)NC(=O)C3=CC=C(C=C3)O
How it was run: as §1

[8] = compound: CC1=CC=C(C=C1)SC2=C3C=C(SC3=CN=C2)C(=O)N
How it was run: as §1

[9] = compound: CCCS(=O)(=O)Nc1ccc(F)c(C(=O)c2c[nH]c3ncc(Cl)cc23)c1F
How it was run: as §1

barasertib = compound: CCN(CCCOc1ccc2c(Nc3cc(CC(=O)Nc4cccc(F)c4)[nH]n3)ncnc2c1)CCOP(=O)(O)O [barasertib]
How it was run: as §1

[10] = compound: CC[C@@H]1C(=O)N(C)c2cnc(Nc3ccc(C(=O)NC4CCN(C)CC4)cc3OC)nc2N1C1CCCC1
How it was run: as §1

volasertib = compound: CC[C@@H]1C(=O)N(C)c2cnc(Nc3ccc(C(=O)N[C@H]4CC[C@H](N5CCN(CC6CC6)CC5)CC4)cc3OC)nc2N1C(C)C [volasertib]
How it was run: as §1

[11] = compound: CCn1c(C(=O)N(C2CC2)C2CC2)cc2c3c(ncn3C)c(Nc3cc(C)n(C)n3)nc21
How it was run: as §1

[12] = compound: CCn1cc(-c2ccnc3[nH]c(-c4cccc(CN(C)C)c4)cc23)c(-c2ccc(NC(=O)N(C)C)cc2)n1
How it was run: as §1

[13] = compound: CN1CCC(CNc2ccc3ncc(-c4cccc(OC(F)(F)F)c4)n3n2)CC1
How it was run: as §1

saracatinib = compound: CN1CCN(CCOc2cc(OC3CCOCC3)c3c(Nc4c(Cl)ccc5c4OCO5)ncnc3c2)CC1 [saracatinib]
How it was run: as §1

sotrastaurin = compound: CN1CCN(c2nc(C3=C(c4c[nH]c5ccccc45)C(=O)NC3=O)c3ccccc3n2)CC1 [sotrastaurin]
How it was run: as §1

vemurafenib = compound: CCCS(=O)(=O)Nc1ccc(F)c(C(=O)c2c[nH]c3ncc(-c4ccc(Cl)cc4)cc23)c1F [vemurafenib]
How it was run: as §1

Measured: log2 fold change

MRPL30 isoform 2 (UniProt Q8TCC3)
inactive: ibrutinib 0.01 | [1] 0.043 | ralimetinib 0.04 | [2] -0.084 | [3] 0 | [4] 0 | [5] -0.037 | [6] 0.02 | [7] -0.006 | [8] 0.087 | [9] 0.002 | barasertib 0.002 | [10] -0.068 | volasertib -0.013 | [11] -0.027 | saracatinib 0.01 | sotrastaurin 0.016
active: [12] 0.563 | [13] -0.434

METTL21A (UniProt Q8WXB1)
UniProt Q8WXB1, sequence (Q8WXB1 whole entry, looked up): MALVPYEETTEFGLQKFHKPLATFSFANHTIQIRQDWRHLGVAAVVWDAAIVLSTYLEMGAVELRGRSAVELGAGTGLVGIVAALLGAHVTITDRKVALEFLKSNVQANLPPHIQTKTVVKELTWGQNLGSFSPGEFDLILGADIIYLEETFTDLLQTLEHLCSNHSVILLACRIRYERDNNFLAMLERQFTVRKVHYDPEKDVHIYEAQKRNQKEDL
inactive: ibrutinib 0.006 | [1] -0.106 | ralimetinib 0.021 | [2] -0.032 | [3] 0 | [4] -0.019 | [5] -0.138 | [6] 0 | [7] 0.009 | [8] -0.032 | [9] 0.04 | barasertib 0.062 | volasertib -0.034 | [11] -0.054 | [12] -0.011 | [13] 0.049 | sotrastaurin 0.04
active: saracatinib 0.263

LYSMD3 (UniProt Q7Z3D4)
UniProt Q7Z3D4, sequence (Q7Z3D4 whole entry, looked up): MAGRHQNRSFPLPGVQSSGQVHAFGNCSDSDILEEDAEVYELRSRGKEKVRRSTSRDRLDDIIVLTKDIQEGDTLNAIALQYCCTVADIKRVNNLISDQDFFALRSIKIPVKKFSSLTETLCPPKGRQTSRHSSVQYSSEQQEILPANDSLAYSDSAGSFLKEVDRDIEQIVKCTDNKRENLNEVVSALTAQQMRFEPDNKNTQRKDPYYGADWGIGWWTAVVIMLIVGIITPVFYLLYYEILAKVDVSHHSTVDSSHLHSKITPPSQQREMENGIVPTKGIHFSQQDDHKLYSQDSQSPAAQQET
inactive: ibrutinib 0.098 | [1] -0.072 | ralimetinib 0.003 | [2] -0.046 | [3] -0.045 | [4] -0.099 | [5] -0.003 | [6] 0.034 | [7] 0.005 | [8] -0.01 | vemurafenib 0.025 | [9] -0.05 | barasertib -0.003 | [10] 0.074 | volasertib 0.056 | [11] -0.013 | [12] -0.094 | [13] 0.235 | saracatinib 0.056 | sotrastaurin 0.002

MORC2 (UniProt Q9Y6X9)
UniProt Q9Y6X9, sequence (Q9Y6X9 whole entry, looked up): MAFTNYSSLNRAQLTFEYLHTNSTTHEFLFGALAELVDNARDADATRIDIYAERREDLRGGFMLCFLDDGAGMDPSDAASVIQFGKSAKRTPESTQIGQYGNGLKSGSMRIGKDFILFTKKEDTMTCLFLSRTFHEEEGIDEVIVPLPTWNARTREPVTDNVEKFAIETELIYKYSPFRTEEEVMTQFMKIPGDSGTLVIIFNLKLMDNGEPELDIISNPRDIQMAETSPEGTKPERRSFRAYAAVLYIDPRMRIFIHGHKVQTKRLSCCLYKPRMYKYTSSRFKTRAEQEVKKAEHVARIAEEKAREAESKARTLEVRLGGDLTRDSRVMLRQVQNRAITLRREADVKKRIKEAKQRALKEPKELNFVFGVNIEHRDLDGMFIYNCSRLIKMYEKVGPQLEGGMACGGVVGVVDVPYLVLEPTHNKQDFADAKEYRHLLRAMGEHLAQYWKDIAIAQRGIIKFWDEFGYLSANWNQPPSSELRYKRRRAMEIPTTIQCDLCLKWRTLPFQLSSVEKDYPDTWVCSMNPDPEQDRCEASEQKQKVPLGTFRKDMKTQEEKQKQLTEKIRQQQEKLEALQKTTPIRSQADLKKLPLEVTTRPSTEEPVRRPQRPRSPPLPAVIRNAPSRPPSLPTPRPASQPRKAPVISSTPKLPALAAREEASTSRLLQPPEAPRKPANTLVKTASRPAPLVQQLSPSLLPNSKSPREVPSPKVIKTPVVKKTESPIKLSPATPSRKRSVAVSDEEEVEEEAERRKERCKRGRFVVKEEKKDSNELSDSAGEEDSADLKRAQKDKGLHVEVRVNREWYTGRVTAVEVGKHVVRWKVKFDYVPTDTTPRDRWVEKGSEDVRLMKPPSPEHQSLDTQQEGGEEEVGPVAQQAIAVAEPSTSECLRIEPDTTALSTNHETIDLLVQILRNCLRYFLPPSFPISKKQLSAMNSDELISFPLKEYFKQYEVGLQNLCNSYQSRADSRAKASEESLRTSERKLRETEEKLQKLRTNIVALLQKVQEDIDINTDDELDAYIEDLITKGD
inactive: ibrutinib 0.065 | [1] 0.02 | ralimetinib 0.054 | [2] -0.035 | [3] -0.039 | [4] -0.001 | [5] -0.026 | [6] -0.037 | [7] 0.072 | [8] 0.004 | vemurafenib 0.049 | [9] 0.01 | barasertib 0.054 | [10] 0.022 | volasertib 0.002 | [11] -0.006 | [12] -0.041 | [13] 0.008 | saracatinib 0.042 | sotrastaurin 0.037

MOCS1 isoform 8 (UniProt Q9NZB8)
UniProt Q9NZB8, sequence (Q9NZB8 whole entry, looked up): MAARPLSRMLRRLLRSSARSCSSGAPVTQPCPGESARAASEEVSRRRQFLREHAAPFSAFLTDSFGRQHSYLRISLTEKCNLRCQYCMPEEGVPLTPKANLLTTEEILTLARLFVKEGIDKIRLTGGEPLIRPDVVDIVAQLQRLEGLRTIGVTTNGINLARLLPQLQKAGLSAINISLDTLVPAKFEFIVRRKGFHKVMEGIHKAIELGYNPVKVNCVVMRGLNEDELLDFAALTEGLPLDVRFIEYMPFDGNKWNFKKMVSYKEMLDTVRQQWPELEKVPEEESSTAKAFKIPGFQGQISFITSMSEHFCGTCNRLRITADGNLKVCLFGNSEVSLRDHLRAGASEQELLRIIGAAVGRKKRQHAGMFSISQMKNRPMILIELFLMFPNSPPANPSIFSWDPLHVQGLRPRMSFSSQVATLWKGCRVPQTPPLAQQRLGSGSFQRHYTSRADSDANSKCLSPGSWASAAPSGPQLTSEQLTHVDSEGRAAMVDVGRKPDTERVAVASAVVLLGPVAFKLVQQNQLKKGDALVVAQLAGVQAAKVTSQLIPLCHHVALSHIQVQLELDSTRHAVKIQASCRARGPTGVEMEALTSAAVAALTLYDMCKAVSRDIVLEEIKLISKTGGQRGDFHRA
inactive: ibrutinib 0.186 | [1] 0.08 | ralimetinib -0.066 | [2] 0.035 | [3] 0.049 | [4] -0.005 | [5] -0.003 | [6] 0.069 | [7] -0.026 | [8] -0.002 | vemurafenib 0.063 | [9] 0.022 | barasertib 0.166 | [10] -0.043 | volasertib -0.004 | [11] -0.015 | [12] -0.063 | [13] -0.013 | saracatinib 0.006 | sotrastaurin -0.018

MCMBP isoform 2 (UniProt Q9BTE3)
UniProt Q9BTE3, sequence (Q9BTE3 whole entry, looked up): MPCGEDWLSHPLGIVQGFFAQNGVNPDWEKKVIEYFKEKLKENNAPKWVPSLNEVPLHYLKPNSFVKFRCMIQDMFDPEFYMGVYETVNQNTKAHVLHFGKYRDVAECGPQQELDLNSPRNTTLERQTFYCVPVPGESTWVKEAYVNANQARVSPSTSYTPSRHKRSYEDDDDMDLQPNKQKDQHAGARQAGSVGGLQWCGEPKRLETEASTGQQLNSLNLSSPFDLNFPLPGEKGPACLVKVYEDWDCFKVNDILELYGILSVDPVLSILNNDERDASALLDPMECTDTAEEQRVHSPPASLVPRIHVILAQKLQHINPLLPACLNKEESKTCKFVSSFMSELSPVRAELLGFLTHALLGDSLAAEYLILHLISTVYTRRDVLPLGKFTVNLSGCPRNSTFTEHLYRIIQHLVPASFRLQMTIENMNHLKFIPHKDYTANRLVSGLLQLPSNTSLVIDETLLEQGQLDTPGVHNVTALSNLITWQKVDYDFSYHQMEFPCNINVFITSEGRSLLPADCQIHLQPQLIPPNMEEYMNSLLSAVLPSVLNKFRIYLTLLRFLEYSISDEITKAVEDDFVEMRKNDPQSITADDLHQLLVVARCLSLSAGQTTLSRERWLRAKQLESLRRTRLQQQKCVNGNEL
inactive: ibrutinib -0.032 | [1] -0.055 | ralimetinib -0.138 | [2] 0.068 | [3] 0.114 | [4] -0.111 | [5] -0.05 | [6] 0.063 | [7] 0.12 | [8] 0.005 | vemurafenib -0.039 | [9] 0.081 | barasertib -0.096 | [10] 0.059 | volasertib -0.004 | [11] 0.047 | saracatinib -0.036 | sotrastaurin -0.015

MAP4K4 isoform 6 (UniProt O95819)
UniProt O95819, sequence (O95819 whole entry, looked up): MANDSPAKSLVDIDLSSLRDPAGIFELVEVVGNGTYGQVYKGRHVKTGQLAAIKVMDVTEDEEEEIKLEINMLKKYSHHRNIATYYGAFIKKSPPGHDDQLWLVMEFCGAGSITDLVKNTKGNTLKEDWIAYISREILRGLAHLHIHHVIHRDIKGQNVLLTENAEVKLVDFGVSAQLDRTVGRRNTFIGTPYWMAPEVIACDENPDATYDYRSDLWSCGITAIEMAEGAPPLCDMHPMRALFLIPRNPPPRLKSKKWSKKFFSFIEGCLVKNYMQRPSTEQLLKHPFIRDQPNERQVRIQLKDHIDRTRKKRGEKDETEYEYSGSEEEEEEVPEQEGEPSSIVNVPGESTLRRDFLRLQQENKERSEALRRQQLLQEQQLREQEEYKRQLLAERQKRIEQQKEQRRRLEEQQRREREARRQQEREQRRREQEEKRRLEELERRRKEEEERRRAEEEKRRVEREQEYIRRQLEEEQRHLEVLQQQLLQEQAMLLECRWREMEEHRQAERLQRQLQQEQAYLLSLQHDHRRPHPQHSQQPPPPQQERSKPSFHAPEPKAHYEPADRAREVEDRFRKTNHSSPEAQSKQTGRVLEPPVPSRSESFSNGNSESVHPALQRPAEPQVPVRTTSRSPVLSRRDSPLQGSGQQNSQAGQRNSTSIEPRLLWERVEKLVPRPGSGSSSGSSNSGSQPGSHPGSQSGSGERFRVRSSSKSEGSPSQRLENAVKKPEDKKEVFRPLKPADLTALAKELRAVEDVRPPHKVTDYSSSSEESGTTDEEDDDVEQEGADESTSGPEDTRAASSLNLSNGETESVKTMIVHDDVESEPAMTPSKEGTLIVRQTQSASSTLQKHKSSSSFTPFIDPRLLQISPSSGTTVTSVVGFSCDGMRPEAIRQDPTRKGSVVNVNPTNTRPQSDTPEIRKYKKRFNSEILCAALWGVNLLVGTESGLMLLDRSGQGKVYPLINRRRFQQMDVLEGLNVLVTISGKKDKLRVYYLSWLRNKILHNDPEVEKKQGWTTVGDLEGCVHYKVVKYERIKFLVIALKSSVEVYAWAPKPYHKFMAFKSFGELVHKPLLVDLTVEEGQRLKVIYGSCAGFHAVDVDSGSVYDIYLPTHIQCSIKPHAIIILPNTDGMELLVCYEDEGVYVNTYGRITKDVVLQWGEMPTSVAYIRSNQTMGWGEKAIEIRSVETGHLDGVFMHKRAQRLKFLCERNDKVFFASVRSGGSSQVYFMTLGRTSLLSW
inactive: ibrutinib 0.056 | [1] 0.001 | ralimetinib -0.19 | [2] 0.027 | [3] -0.021 | [5] -0.127 | [7] 0.002 | [8] 0.037 | [9] 0.073 | barasertib 0.06 | [10] 0.06 | volasertib -0.04 | [11] -0.025 | saracatinib 0.006

MED10 (UniProt Q9BTT4)
inactive: ibrutinib -0.029 | [1] -0.087 | ralimetinib -0.015 | [2] -0.055 | [3] -0.019 | [4] -0.013 | [5] -0.025 | [6] 0.02 | [7] 0.074 | [8] 0.074 | vemurafenib 0.037 | [9] 0 | barasertib 0.08 | [10] 0.133 | volasertib 0.066 | [11] -0.009 | [12] 0.107 | [13] -0.059 | saracatinib 0.077 | sotrastaurin -0.015

MAPKAPK5 (UniProt Q8IW41)
inactive: ibrutinib -0.001 | [1] -0.008 | ralimetinib -0.024 | [2] -0.012 | [3] 0 | [4] -0.057 | [5] -0.01 | [6] 0.034 | [7] 0.048 | [8] -0.066 | vemurafenib -0.111 | [9] -0.11 | barasertib -0.013 | [10] -0.009 | volasertib -0.052 | [11] 0.031 | [12] 0.017 | [13] -0.02 | saracatinib -0.009 | sotrastaurin -0.068

MICU2 (UniProt Q8IYU8)
UniProt Q8IYU8, sequence (Q8IYU8 whole entry, looked up): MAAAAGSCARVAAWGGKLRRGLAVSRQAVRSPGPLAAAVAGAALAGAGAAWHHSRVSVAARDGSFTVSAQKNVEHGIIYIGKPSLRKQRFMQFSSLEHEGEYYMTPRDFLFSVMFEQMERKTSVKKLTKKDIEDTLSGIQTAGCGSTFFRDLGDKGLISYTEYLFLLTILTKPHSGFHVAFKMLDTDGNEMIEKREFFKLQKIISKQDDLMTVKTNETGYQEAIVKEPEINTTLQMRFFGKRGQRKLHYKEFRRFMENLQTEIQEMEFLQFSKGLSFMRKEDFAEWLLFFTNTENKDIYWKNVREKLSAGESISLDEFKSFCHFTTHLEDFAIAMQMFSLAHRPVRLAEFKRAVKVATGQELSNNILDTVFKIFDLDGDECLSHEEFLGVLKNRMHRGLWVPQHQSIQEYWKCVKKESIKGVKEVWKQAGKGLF
inactive: ibrutinib 0.036 | [1] -0.095 | ralimetinib -0.019 | [2] -0.026 | [3] -0.016 | [4] -0.019 | [5] -0.004 | [6] 0.012 | [7] -0.018 | [8] 0.013 | vemurafenib -0.061 | [9] 0.043 | barasertib 0.109 | [10] -0.023 | volasertib 0 | [11] -0.036 | [12] 0.013 | [13] -0.101 | saracatinib 0.021 | sotrastaurin 0.126

LIMK1 (UniProt P53667)
active: ibrutinib 0.546
inactive: [1] -0.04 | ralimetinib -0.125 | [2] -0.161 | [4] -0.067 | [5] 0.026 | [6] -0.085 | [7] 0.059 | [8] -0.148 | vemurafenib 0.234 | [9] 0.179 | barasertib 0.007 | [10] -0.195 | volasertib -0.215 | [11] 0.108 | [12] -0.104 | [13] -0.028 | saracatinib -0.022 | sotrastaurin -0.15

LRRC7 (UniProt Q96NW7)
inactive: ibrutinib -0.081 | [1] 0.026 | ralimetinib -0.115 | [2] -0.073 | [5] 0.041 | [6] -0.062 | [7] 0.09 | [8] 0.086 | vemurafenib 0.112 | [9] -0.024 | barasertib 0.062 | [10] 0.056 | volasertib 0.047 | [11] -0.008 | [12] -0.033 | [13] -0.043 | saracatinib -0.044 | sotrastaurin -0.012

LARS2 (UniProt Q15031)
inactive: ibrutinib 0.009 | [1] 0.034 | ralimetinib 0.026 | [2] 0.156 | [3] -0.027 | [4] 0.02 | [5] 0.063 | [6] -0.036 | [7] 0.046 | [8] 0.028 | vemurafenib -0.015 | [9] 0.007 | barasertib 0.077 | [10] -0.103 | volasertib -0.081 | [11] 0.061 | [12] 0.024 | [13] -0.073 | saracatinib 0.029 | sotrastaurin 0.072

MRPL28 (UniProt Q13084)
active: [12] 0.411
inactive: ibrutinib 0.151 | [1] 0.04 | ralimetinib 0.027 | [2] -0.005 | [3] 0.012 | [4] -0.112 | [5] -0.017 | [6] 0.057 | [7] -0.012 | [8] 0.023 | vemurafenib 0.005 | [9] 0.009 | barasertib 0.053 | [10] -0.06 | volasertib 0.019 | [11] 0.024 | [13] -0.356 | saracatinib -0.016 | sotrastaurin 0.055

MRPL27 (UniProt Q9P0M9)
active: [12] 0.926
inactive: ibrutinib -0.046 | [1] -0.057 | ralimetinib 0.023 | [2] -0.025 | [3] 0.106 | [4] 0.002 | [5] -0.195 | [6] -0.028 | [7] 0.1 | [8] 0.079 | [9] -0.051 | barasertib -0.01 | [10] 0.076 | volasertib 0.017 | [11] -0.006 | [13] -0.218 | saracatinib 0.009 | sotrastaurin 0.05

MAPK9 (UniProt P45984)
UniProt P45984, sequence (P45984 whole entry, looked up): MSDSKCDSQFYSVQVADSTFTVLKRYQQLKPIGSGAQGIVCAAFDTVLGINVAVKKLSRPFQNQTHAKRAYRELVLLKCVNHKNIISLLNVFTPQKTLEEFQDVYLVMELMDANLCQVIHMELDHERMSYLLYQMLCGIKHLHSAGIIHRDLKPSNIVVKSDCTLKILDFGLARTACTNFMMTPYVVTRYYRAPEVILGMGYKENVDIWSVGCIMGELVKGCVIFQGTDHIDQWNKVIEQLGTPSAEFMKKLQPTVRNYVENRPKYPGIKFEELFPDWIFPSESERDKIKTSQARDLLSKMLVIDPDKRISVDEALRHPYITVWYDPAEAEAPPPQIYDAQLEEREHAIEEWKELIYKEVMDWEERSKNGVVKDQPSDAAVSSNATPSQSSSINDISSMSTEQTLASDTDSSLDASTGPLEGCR
inactive: ibrutinib -0.024 | [2] 0.002 | [3] -0.029 | [4] -0.038 | [5] -0.086 | [6] 0.103 | [7] -0.029 | [8] -0.015 | vemurafenib -0.016 | [9] -0.002 | barasertib -0.025 | [10] -0.063 | volasertib 0.006 | [11] -0.007 | [12] 0.084 | [13] -0.15 | saracatinib 0.002 | sotrastaurin -0.031
active: [1] 0.234 | ralimetinib 0.366

MAST2 (UniProt Q6P0Q8)
inactive: ibrutinib 0.136 | [1] 0.054 | ralimetinib 0.033 | [2] -0.084 | [3] 0.071 | [5] -0.157 | [6] 0.03 | [7] 0.031 | [8] -0.022 | vemurafenib 0.134 | [9] -0.062 | barasertib 0.105 | [10] 0.068 | volasertib 0.045 | [11] -0.127 | [12] 0.102 | [13] 0.06 | saracatinib 0.056 | sotrastaurin -0.024
